Measured values reported in PubChem BioAssay AID894 (National Center for Advancing Translational Sciences (NCATS), 2007).
Several values for one entry are separate records, joined by “and”; a condition that tells them apart may be missing. Identical values can stand only once. Hit rate of the full screen: of about 150,000 compounds, about 6,500 (4.3%) were called active. Inconclusive results (about 12%) are left out. Calls come from the whole dose curve; as a rule, active = well fitted inhibition curve with a large enough effect (not every such curve was filed as active); inconclusive = small, poorly fitted or top-dose-only effect, or another doubt; inactive = no such curve, though single readings can be large or run the other way. The list comes from a sample in which actives are over-represented; it also holds similar structures and randomly drawn compounds.
% is set by controls: 0 for no effect and ±100 for the full control effect; potency is the fitted concentration of half-maximal effect.

Each molecule was assayed against 15-hydroxyprostaglandin dehydrogenase [NAD(+)] (Homo sapiens) (UniProt P15428) (assay: qHTS Assay for Inhibitors of HPGD (15-Hydroxyprostaglandin Dehydrogenase)). Settings: purified HPGD, NADH fluorescence kinetic, PGE2 substrate; activity change, negative = inhibition: stronger effect = lower value.
Sequence of 15-hydroxyprostaglandin dehydrogenase [NAD(+)] (Homo sapiens) (P15428 whole entry, looked up): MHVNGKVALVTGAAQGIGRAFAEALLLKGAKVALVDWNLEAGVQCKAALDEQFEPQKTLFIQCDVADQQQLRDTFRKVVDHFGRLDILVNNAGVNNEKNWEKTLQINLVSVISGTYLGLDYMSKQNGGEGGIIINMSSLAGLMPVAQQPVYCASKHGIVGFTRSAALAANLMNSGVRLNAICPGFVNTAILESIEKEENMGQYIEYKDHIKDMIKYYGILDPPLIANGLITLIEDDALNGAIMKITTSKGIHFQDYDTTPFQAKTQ
In short: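 NADH formation kinetics: reaction with 30 uM PGE2 and 1 mM NAD+ (final), 20 nM enzyme, Tris-HCl pH 8 with Tween 20, after 15 min compound preincubation at room temperature. Fluorescence change, last versus first of five reads.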
With `O=C(C1CCN(c2nnc(-n3cccc3)s2)CC1)N1CCc2ccccc2C1` the Potency was 14.1 µM (active).
In the case of `CCc1nc2oc3ccccc3c(=O)c2c(=O)n1Cc1ccc(OC)cc1`, the Potency was 25.1 µM (active).
With `COCCNC(=S)N/N=C/c1c(C)[nH]c2ccccc12` the activity change, negative = inhibition was -19.3% (inactive).
In the case of `CCCCCCCC1=Cc2ccc(F)cc2C(C(C(=O)OC)C(=O)OC)N1C(=O)OC` (stereo not drawn), the activity change, negative = inhibition was -2.63% (inactive) and -13.1% (inactive).
With `CC(=O)NC1=NN(C(C)=O)C(C)(c2ccc(C)cc2)S1` (stereo not drawn) the activity change, negative = inhibition was -5.01% (inactive).
For `CCS(=O)(=O)n1nc(-c2ccc(OC)cc2)nc1SC`, the activity change, negative = inhibition was -4.54% (inactive).
`NC(=O)Nc1ccccc1C(=O)NCCc1ccccc1` was tested, and the activity change, negative = inhibition was -3.92% (inactive).
With `COc1ccccc1N1CCN(C(=O)C(=O)N/N=C/c2ccccc2F)CC1` the activity change, negative = inhibition was -6.15% (inactive).
In the case of `CC1CCCN(C(=O)c2ccc3c(c2)C(=O)N(CCC2=CCCCC2)C3=O)C1` (stereo not drawn), the Potency was 0.891 µM (active).
With `COc1ccc(NC(=O)c2nc(-n3nc(C)cc3C)ccc2Cl)cc1Cl` the activity change, negative = inhibition was -17.4% (inactive).
With `CCOC(=O)N1CCN(C(=O)C2CCN(Cc3ccc(OC)cc3OC)CC2)CC1` the activity change, negative = inhibition was -11.3% (inactive).
With `O=C(NCC1CCCO1)/C(=C/c1ccc(Cl)cc1)NC(=O)c1ccccc1` (stereo not drawn) the activity change, negative = inhibition was -23% (inactive).
In the case of `COc1ccc(CCNC(=O)c2ccco2)cc1`, the activity change, negative = inhibition was -3.27% (inactive).
With `CCOC(=O)C1Sc2[nH]c(=O)sc2C(c2ccc(Cl)cc2)C1C(=O)OCC` (stereo not drawn) the Potency was 3.98 µM (active).
For `O=C(CSCc1c(F)cccc1Cl)NCC1CCCO1` (stereo not drawn), the Potency was 14.1 µM (active).
With `Cn1c(=NC(=O)CSCC(=O)N2CCCCC2)sc2ccccc21` the Potency was 22.4 µM (active).
`Cn1nnc2cc(C(=O)NCCC3=CCCCC3)ccc21` was tested, and the activity change, negative = inhibition was -28.7% (inactive).
For `O=C(O)c1c(Br)c(Br)c(Br)c(Br)c1C1c2ccc(O)cc2Oc2cc(O)ccc21`, the Potency was 2.51 µM (active).
In the case of `COc1ccc(OC)c(-c2c(=O)n(OCc3ccccc3Br)c3ccccc3[n+]2[O-])c1`, the activity change, negative = inhibition was -7.2% (inactive).
In the case of `O=C(Nc1ccc(CSc2ccccc2)cc1)c1ccc(CN2CCOCC2)cc1`, the activity change, negative = inhibition was -8.57% (inactive).
For `CC(CNc1ccc([N+](=O)[O-])c2cccnc12)Nc1c([N+](=O)[O-])cc(C(F)(F)F)cc1[N+](=O)[O-]` (stereo not drawn), the activity change, negative = inhibition was -20.4% (inactive).
For `O=C(Nc1nc(-c2ccc(-c3ccccc3)cc2)cs1)c1cnccn1`, the activity change, negative = inhibition was -5.23% (inactive).
For `O=C(CSc1ncnc2scc(-c3ccccc3)c12)NCc1ccc2c(c1)OCO2`, the activity change, negative = inhibition was -13.5% (inactive).
In the case of `Cn1c(=NC(=O)c2cnccn2)sc2ccccc21`, the activity change, negative = inhibition was -8.2% (inactive).
For `CC(C)Cc1cc(C(=O)Nc2cc(Br)ccc2O)no1`, the Potency was 25.1 µM (active).
For `c1c2c(cc3sc(N4CCCCC4)nc13)OCCO2`, the Potency was 25.1 µM (active).
With `CC1CN(C(=S)SCC(=O)c2ccccc2)CC(C)O1` (stereo not drawn) the activity change, negative = inhibition was -10.1% (inactive).
In the case of `O=c1c2ccccc2oc2nc(C3CCCCC3)n(Cc3ccco3)c(=O)c12`, the activity change, negative = inhibition was -6.04% (inactive).
`O=C(CSc1nc2c(cnn2-c2ccc(F)cc2)c(=O)[nH]1)N1CCCCCC1` was tested, and the Potency was 15.8 µM (active).
With `Cc1cc(C)nc(SCc2ccccc2C#N)n1` the activity change, negative = inhibition was -12.7% (inactive).
In the case of `COc1ccc(Cl)cc1NC(=O)Cn1nc(-c2ccc(C)cc2)n(C)c1=S`, the activity change, negative = inhibition was -0.416% (inactive).
In the case of `O=C(CCN1C(=O)c2ccccc2C1=O)C1=NN[C@@H]2C(=O)N(c3ccc(F)cc3)C(=O)[C@H]12`, the activity change, negative = inhibition was -16.3% (inactive).
For `CC1=C(C)CC2C(=O)N(c3cccc4ccccc34)C(=O)C2C1` (stereo not drawn), the Potency was 25.1 µM (active).
For `COc1ccc(N2C(=O)CNC2=S)cc1`, the activity change, negative = inhibition was -14.3% (inactive).
For `O=C(NCc1ccco1)C1(c2ccc(Cl)cc2)CCCC1`, the activity change, negative = inhibition was -8.03% (inactive).
With `Cc1ccc(Cc2c(C)nc3nc(SCC(=O)NCCN4CCOCC4)nn3c2C)cc1` the activity change, negative = inhibition was -11.4% (inactive).
In the case of `O=C(NCCc1ccccc1)c1ccc(NC2=NC3CS(=O)(=O)CC3S2)cc1` (stereo not drawn), the activity change, negative = inhibition was -15.7% (inactive).
With `O=c1ccn(Cc2ccccc2Cl)cc1` the activity change, negative = inhibition was 0.459% (inactive).
In the case of `O=C(CCN1C(=O)c2ccccc2C1=O)NNC(=O)c1ccc(Cl)cc1Cl`, the activity change, negative = inhibition was -7.71% (inactive).
With `CS(=O)(=O)Nc1ccc(C(=O)N2CCCC2)cc1` the Potency was 20 µM (active).
In the case of `O=C(Oc1ccc([N+](=O)[O-])cc1)c1ccc(Cl)c(S(=O)(=O)N2CCCCC2)c1`, the activity change, negative = inhibition was -21.8% (inactive).
`Cc1cc(C)c(C#N)c(SCC(=O)NN2CC(=O)N(c3ccccc3F)CC2=O)n1` was tested, and the activity change, negative = inhibition was -14% (inactive).
In the case of `N=c1n(CCc2ccccc2)c2ccccc2n1Cc1ccccc1F`, the activity change, negative = inhibition was -8.4% (inactive).
`CC1CCCCC1NC(=O)CSc1nnc(N)s1` (stereo not drawn) was tested, and the Potency was 17.8 µM (active).
`O=C(Nc1nc(-c2ccc3c(c2)OCO3)cs1)c1ccncc1` was tested, and the activity change, negative = inhibition was -1.69% (inactive).
For `Cc1nc(CC(=O)NNS(=O)(=O)c2ccc(F)c(Cl)c2)cs1`, the activity change, negative = inhibition was -9.95% (inactive).
In the case of `CCCNC(=O)NC(=O)COC(=O)CC(NC(N)=O)c1ccc(Cl)cc1` (stereo not drawn), the activity change, negative = inhibition was -4.57% (inactive).
In the case of `CCOC(=O)c1sc(NC(=O)CSc2nc(C)cc(C(F)(F)F)n2)c(C#N)c1C`, the Potency was 3.55 µM (active).
`CCN(CC)CCNCc1ccc(OCc2ccc(Cl)nc2)c(OC)c1` was tested, and the activity change, negative = inhibition was -2.75% (inactive).
`O=C(Nc1ccon1)c1cccc(Cl)c1` was tested, and the activity change, negative = inhibition was -28.3% (inactive).
In the case of `CCN(C(=O)COC(=O)c1cc(NS(=O)(=O)c2ccc(Cl)c([N+](=O)[O-])c2)ccc1O)C1CCCCC1`, the activity change, negative = inhibition was -7.74% (inactive).
With `Cn1nnc(NC(=O)CSc2ncn[nH]2)n1` the activity change, negative = inhibition was -3.42% (inactive).
For `CCCCN(CC)C(=O)c1ccccc1Oc1ccccc1`, the activity change, negative = inhibition was -9.66% (inactive).
For `C=C/C1=C/Cc2ccccc2[C@H](C[N+](=O)[O-])C(C(=O)OC)(C(=O)OC)C1`, the activity change, negative = inhibition was -16.5% (inactive).
For `COc1ccc(C)cc1NC(=O)C(OC(=O)c1cccc(S(=O)(=O)N(C)c2ccccc2)c1)c1ccccc1` (stereo not drawn), the activity change, negative = inhibition was -17.6% (inactive).
`CNC(=O)n1ccc(C(=O)N2CCCCC2)n1` was tested, and the activity change, negative = inhibition was -21.9% (inactive).
In the case of `O=C(COc1ccccc1)N1CCc2ccccc2C1`, the activity change, negative = inhibition was -7.89% (inactive).
For `CNC(=S)N1CCN(c2ccccn2)CC1`, the activity change, negative = inhibition was -14% (inactive).
